# Reference: PubChem BioAssay AID720697 (Broad Institute, 2013)
# Potency and affinity values are given separately. Inconclusive results are not listed. Where a call stands in place of a potency, no number is given. Values without a mark were called inactive. The source made the active and inactive calls.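 Rule for the calls: active = signal loss with fitted half-maximal concentration at or below twice the top valid tested dose in every test run; inconclusive = runs disagree, flat 30 to 70% signal loss, or poor fit; inactive = all runs flat, opposite direction, or potency beyond limit.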
# Assay: HEK293T cytotoxicity, dose response, cytotoxicity control for miR-122 modulator project, cell-based, inhibitor set, cherry-pick, set 2 (AID 720697)
# Settings: HEK293T viability, CellTiter-Glo luminescence, 48 h; series mostly up to 26 µM
Structure (SMILES),outcome,"activity change, negative = cytotoxicity"
C/C=C/c1ccc([C@@H]2[C@@H](CNC(=O)CC)N(Cc3ccccn3)[C@H]2CO)cc1,inactive,–
Cc1nc(C)c(C(=O)Nc2ccc(Oc3ccccc3)cc2)o1,inactive,–
CCN(C[C@@H]1[C@@H](c2ccccc2)[C@@H](CO)N1S(C)(=O)=O)C(=O)C1CC1,inactive,–
Cc1ccc(C(=O)n2nc(-c3ccccc3)nc2NCc2ccco2)cc1,inactive,–
COc1ccc(CN2CCN(Cc3cccn3-c3ncccn3)CC2CCO)c(C)c1C (centres undefined),inactive,–
CCN(C[C@H]1[C@H](c2ccccc2)[C@H](CO)N1C(=O)COC)S(C)(=O)=O,inactive,–
O=C(c1cccc(F)c1)N1C[C@@H]2[C@H](c3ccccc31)[C@H](CO)N2C(=O)Cc1ccccc1,inactive,–
C[C@@H]1CN([C@@H](C)CO)C(=O)c2cccc(NS(C)(=O)=O)c2O[C@H]1CN(C)S(=O)(=O)c1ccc(Cl)cc1,inactive,–
COc1cccc(CNC(=O)C[C@H]2CC[C@@H]3[C@H](COc4ccc(NC(C)=O)cc4C(=O)N3C)O2)c1,inactive,–
CNC(=O)C[C@@H]1CC[C@@H]2[C@@H](COc3ccc(NC(=O)NC(C)C)cc3C(=O)N2C)O1,inactive,–
CN1C(=O)c2cc(NC(=O)c3cccs3)ccc2OC[C@@H]2O[C@@H](CC(=O)O)CC[C@@H]21,inactive,–
Cc1cccc(NC(=O)Nc2ccc3c(c2)C(=O)N(C)[C@@H]2CC[C@H](CC(=O)NCc4ccccc4Cl)O[C@H]2CO3)c1,inactive,–
C/C=C/c1ccc([C@@H]2[C@@H](CO)N[C@@H]2CN(C(=O)C2CCCC2)C(C)C)cc1,inactive,–
CN1C(=O)c2cc(NC(=O)c3ccc(C(F)(F)F)cc3)ccc2OC[C@H]2O[C@H](CC(=O)NCc3ccc4c(c3)OCO4)CC[C@@H]21,inactive,–
C/C=C/c1ccc([C@@H]2[C@@H](CNC(=O)c3ccncc3)N(C(=O)CC)[C@H]2CO)cc1,inactive,–
CC(C)NC(=O)Nc1ccc2c(c1)C(=O)N(C)[C@@H]1CC[C@H](CC(=O)NCC(F)(F)F)O[C@H]1CO2,inactive,–
CCNC(=O)C[C@@H]1CC[C@H]2[C@@H](COc3ccc(NC(=O)c4ccc(C(F)(F)F)cc4)cc3C(=O)N2C)O1,inactive,–
Cc1cc(C)c2c(c1)/C(=C/C(=O)c1ccc(Br)s1)C(=O)N2,inactive,–
CC(C)NC(=O)N1[C@H](CO)[C@@H](c2ccccc2)[C@@H]1CNC(=O)CN(C)C,inactive,–
C[C@H]1CN([C@@H](C)CO)S(=O)(=O)c2ccc(C#CC3CCCCC3)cc2O[C@@H]1CN(C)C,inactive,–

Structure (SMILES),outcome,"activity change, negative = cytotoxicity"
O=C(CN1CCOCC1)NC[C@@H]1N[C@@H](CO)[C@@H]1c1ccc(-c2ccccc2)cc1,inactive,–
COc1ccc(OC)c(Nc2cc(C)nc3ccc(C)cc23)c1,–,-30% [at 6 µM]
COc1ccc(NC(=O)COC(=O)CCCc2c[nH]c3ccccc23)cc1,inactive,–
C[C@@H]1CN([C@H](C)CO)S(=O)(=O)c2ccc(-c3ccccc3)cc2O[C@@H]1CN(C)C(=O)c1ccc2c(c1)OCO2,inactive,–
CCCNC(=O)C[C@@H]1CC[C@H]2[C@@H](COc3ccc(NC(=O)c4ccc(C(F)(F)F)cc4)cc3C(=O)N2C)O1,inactive,–
CCCC(=O)Nc1ccc2c(c1)C(=O)N(C)[C@@H]1CC[C@H](CC(=O)NCCOC)O[C@H]1CO2,inactive,–
CN1C(=O)c2cc(NC(=O)Nc3ccc(Cl)cc3)ccc2OC[C@@H]2O[C@@H](CC(=O)NCCN3CCCCC3)CC[C@H]21,inactive,–
COc1nnc(-c2ccc(N3CCOCC3)c(NC(=O)c3ccccc3)c2)c2ccccc12,inactive,–
CCC(=O)NC[C@H]1[C@H](c2ccc(C3=CCCC3)cc2)[C@H](CO)N1C(C)=O,inactive,–
COC(=O)C[C@H]1CC[C@@H]2[C@H](COc3ccc(NC(=O)c4cccs4)cc3C(=O)N2C)O1,inactive,–
C[C@@H]1CN([C@H](C)CO)S(=O)(=O)c2ccc(C3=CCCCC3)cc2O[C@@H]1CN(C)C(=O)Cc1ccncc1,inactive,–
COC(=O)C[C@H]1CC[C@@H]2[C@@H](COc3ccc(NC(=O)c4cscn4)cc3C(=O)N2C)O1,inactive,–
CCNC(=O)C[C@H]1CC[C@H]2[C@@H](COc3ccc(NC(=O)c4ccccc4)cc3C(=O)N2C)O1,inactive,–
CC(C)C(=O)Nc1ccc2c(c1)C(=O)N(C)[C@@H]1CC[C@H](CC(=O)NCc3cccc(F)c3)O[C@H]1CO2,inactive,–
C[C@H](CO)N1C[C@H](C)[C@H](CN(C)S(=O)(=O)c2cccc(F)c2)Oc2ncc(C#CC3CCCCC3)cc2C1=O,inactive,–
CCOC(=O)c1nc(C)n(-c2ccc(Cl)cc2Cl)n1,inactive,–
O=C(NC[C@H]1[C@@H](c2ccccc2)[C@@H](CO)N1CC1CCCC1)c1ccncc1,inactive,–
CCC(=O)N1[C@H](CN(CC)C(=O)c2ccccc2)[C@@H](c2ccccc2)[C@@H]1CO,inactive,–
C/C=C/c1ccc([C@H]2[C@@H](CO)N(C(=O)CC)[C@H]2CNC(=O)CC)cc1,inactive,–
